Assay [1] is described as follows: inhibitors of mutant huntingtin aggregation, primary screen, imaging, exon1htt(103Q)mCFP cells, high-content imaging (AID 483;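 active = visual image review flags a hit and inhibition of aggregation exceeds 20%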;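 also: compound exposure lasted 3 days before fixation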;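 as to nuclei count: percent of the per-plate median nuclei count of sample wells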). Particulars: exon1htt(103Q)mCFP cell line, aggregate imaging, at 2 µM; inhibition of aggregation: stronger effect = higher value; nuclei count: measured here: cell count, toxicity.
Assay [2] in a line: inhibitors of E-selectin induction by TNFa, primary screen, imaging, HUVEC, immunofluorescence, MLSMR starter and 10KST1 sets (AID 487;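 active = visually confirmed hit in the image check and inhibition above 20%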;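 as to inhibition: signal is fraction of cell area covered by stained E-selectin grains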;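 as to nuclei count: 100% = median nuclei count of all wells on the same plate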). The note with it: HUVEC TNFalpha-induced E-selectin immunofluorescence imaging, at 2 µM; inhibition: stronger effect = higher value; nuclei count: measured here: cell number, toxicity.
Assay [3] in a line: DUSP6 inhibitors restoring Erk phosphorylation by chemical complementation, primary imaging in DUSP6-transfected HeLa (AID 609;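 active = compounds giving at least 50% inhibition in the cell-based MKP-3 phosphatase rescue imaging test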;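 as to inhibition: phospho-Erk level distribution per well compared with pooled transfected vehicle control wells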). The note with it: HeLa MKP-3 transfected, phospho-Erk imaging KS statistic, at 10 µM, cells stimulated with TPA for 15 min.
For assay [4], the target named is Dual specificity protein phosphatase 6 (Homo sapiens) (UniProt Q16828). The assay is described as above. Particulars: HeLa MKP-3 transfected, phospho-Erk imaging KS statistic; at 10 µM; stronger effect = higher value; cells stimulated with TPA for 15 min.
For assay [5], the target named is Voltage-gated potassium channel subunit beta-2 (Rattus norvegicus) (UniProt P62483). Nature of the assay: KvBeta enzyme negative modulators, primary screen, biochemical, NADPH fluorescence (AID 622;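 active = fluorescence slope higher than the sample average by over 3 SD, cut at about -0.22 in these data, passing the limit was not always enough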;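 also: slope of raw intensity against log time taken from 70 to 1610 s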). The note with it: recombinant KvBeta, 4-cyanobenzaldehyde reduction, at 10 µM, stronger effect = higher value.
Assay [6] has the same target. Briefly: KvBeta positive modulators, primary screen, biochemical, NADPH fluorescence (AID 623;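 active = NADPH fluorescence slope more negative than the mean of all samples by about 3 SD, 99.7% confidence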;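 also: fluorescence intensity change per second fitted from 20 to 320 s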). The note with it: Recombinant KvBeta, NADPH fluorescence decrease slope, 10 min; at 10 µM; stronger effect = lower value.
Assay [7] deals with Alpha-2C adrenergic receptor (Homo sapiens) (UniProt P18825). Briefly: modulators of alpha2C/GIRK thallium flux, primary screen, cell-based, HEK293 alpha2C/GIRK1/2 (AID 624;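 active = fluorescence slope after compound addition differing from the mean of all screened samples at 99.7% confidence, in either direction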;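 also: slope of fluorescence ratio to pre-addition baseline per second over 15 to 24 s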). The note with it: thallium flux BTC fluorescence, at 10 µM, actives lie on both sides.
Assay [8] is described as follows: inhibitors of larval lipid processing in zebrafish, primary screen, whole organism, PED6 fluorescence, gall bladder and intestine (AID 686;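 active = a full or partial loss of lipid-probe fluorescence in the fish gall bladder, intestine or both, judged by eye; inactive = no fluorescence loss, or compound toxic to the fish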;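 also: larvae 5 to 7 days old with five fish per well; signal comes from phospholipase A2 cleavage of quenched PED6 carried via bile; overnight exposure to compound and PED6 before scoring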). The note with it: Zebrafish larvae PED6 lipid processing, fluorescence scoring; screened at 20 µM (by protocol).
Assay [9] in a line: inhibitors of Chlamydomonas gravitaxis, primary screen, whole organism, Chlamydomonas reinhardtii, WT vs cilia-less mutant, absorbance, 96-well (AID 463189).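 Also: 0% = wild type cc124 cells in DMSO and 100% = ciliumless bld1 mutant cells.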 Particulars: OD600 absorbance, 2 days, at 10 µM, stronger effect = higher value.
Assay [10] in a line: inhibitors of Sendai virus-induced IRF3 signaling, primary screen, TLR/RLR signaling modifier project, cell-based, Sendai virus stimulus, luciferase, 10K MLSCN set (AID 602276;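 active = inhibition at or above 50% at 10 µM; inactive = inhibition below 50%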;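 also: firefly luciferase from ISG56 promoter only with Renilla not read in this screen; 0% = Sendai virus plus DMSO and 100% = medium plus DMSO without virus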). Particulars: HEK293 RL24 IRF3 luciferase reporter, at 10 µM, stronger effect = higher value.
The nature of assay [11]: inhibitors of poly I:C-induced TLR3 signaling, primary screen, cell-based, poly I:C stimulus, luciferase, 10K MLSCN set (AID 602277;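 active = inhibition of the reporter signal at or above 50%; inactive = inhibition below 50%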). Particulars: HEK293-TLR3 RL24 IRF3 luciferase reporter, at 10 µM, stronger effect = higher value. On the technique in general: Reporter assays use an easily measured gene product as a stand-in for the process of interest.
The mark [12] stands for this setting: measured here: cell density z-score.
Where [13] appears, read: measured here: nuclear c-Myc green intensity z-score.
Setting [14] is: measured here: nuclear pErk red intensity z-score, stronger effect = higher value.

“And” between values parts separate entries of the source, which are not always exact repeats. Equal values may be shown once. The source made the active and inactive calls.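 The calls were made as follows, unless noted: active = inhibition at or above 50% relative to wild type and mutant plate controls; inactive = inhibition below 50%.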

Sequence of Alpha-2C adrenergic receptor (Homo sapiens) (P18825 whole entry, looked up): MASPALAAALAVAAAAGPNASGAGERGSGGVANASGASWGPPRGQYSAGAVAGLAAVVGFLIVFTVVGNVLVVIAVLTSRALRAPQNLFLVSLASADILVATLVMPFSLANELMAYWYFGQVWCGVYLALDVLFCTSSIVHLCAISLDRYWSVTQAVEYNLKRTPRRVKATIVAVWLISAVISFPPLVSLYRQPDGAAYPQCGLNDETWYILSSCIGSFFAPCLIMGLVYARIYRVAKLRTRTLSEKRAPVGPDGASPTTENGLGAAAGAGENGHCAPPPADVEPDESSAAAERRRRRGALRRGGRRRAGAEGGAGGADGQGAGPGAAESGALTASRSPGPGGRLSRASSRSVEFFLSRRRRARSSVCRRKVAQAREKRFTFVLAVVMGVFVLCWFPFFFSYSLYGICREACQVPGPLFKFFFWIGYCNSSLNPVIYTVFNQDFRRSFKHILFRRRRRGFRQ
Sequence of Voltage-gated potassium channel subunit beta-2 (Rattus norvegicus) (P62483 whole entry, looked up): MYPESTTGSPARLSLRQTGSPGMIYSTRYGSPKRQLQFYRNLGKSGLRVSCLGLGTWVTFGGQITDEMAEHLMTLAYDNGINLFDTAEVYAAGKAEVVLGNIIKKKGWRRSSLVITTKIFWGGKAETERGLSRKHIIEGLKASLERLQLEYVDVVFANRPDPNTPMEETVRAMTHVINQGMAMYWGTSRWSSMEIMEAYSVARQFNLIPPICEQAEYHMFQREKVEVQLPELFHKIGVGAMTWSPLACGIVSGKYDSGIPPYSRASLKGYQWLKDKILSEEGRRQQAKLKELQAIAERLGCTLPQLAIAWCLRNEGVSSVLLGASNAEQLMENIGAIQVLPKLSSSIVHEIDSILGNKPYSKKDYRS
Sequence of Dual specificity protein phosphatase 6 (Homo sapiens) (Q16828 whole entry, looked up): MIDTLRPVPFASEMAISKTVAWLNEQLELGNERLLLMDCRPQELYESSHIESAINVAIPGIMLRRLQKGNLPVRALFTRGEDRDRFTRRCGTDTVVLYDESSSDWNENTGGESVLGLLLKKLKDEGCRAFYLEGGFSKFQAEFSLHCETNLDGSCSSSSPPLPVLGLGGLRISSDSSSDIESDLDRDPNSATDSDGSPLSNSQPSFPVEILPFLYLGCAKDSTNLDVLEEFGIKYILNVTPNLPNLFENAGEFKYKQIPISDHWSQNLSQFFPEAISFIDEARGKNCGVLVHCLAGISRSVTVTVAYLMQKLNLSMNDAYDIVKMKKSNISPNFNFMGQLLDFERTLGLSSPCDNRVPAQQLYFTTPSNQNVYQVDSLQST

As a reminder, the inhibition is the drop in the measured response relative to a control, in per cent. With `CCOc1ccc2nc(S(N)(=O)=O)sc2c1`, the inhibition of aggregation in assay [1] is -4.8% (inactive). Besides, the figures for the nuclei count in [1] and in assay [2] were 112% and 127%, respectively. The inhibition was -20.9% (inactive) in assay [2]; 21.2% (inactive) in assay [4]; 31% (inactive) in [9]; 3.12% (inactive) in assay [10]; -17% (inactive) in assay [11]. Further, the z-score is 1.44 in assay [3] (setting [12]), 0.726 in [3] (setting [13]) and -0.916 in assay [3] (setting [14]). Besides, in assay [5], the fluorescence slope is -0.485 (inactive). Further, in assay [6], the NADPH fluorescence slope was -5.5e-05 (inactive). For the same molecule, the slope in [7] was 0.00518 (inactive). Besides, the call in [8] was inactive.
For `CCC(=O)O[C@]1(C(=O)CCl)[C@@H](C)C[C@H]2[C@@H]3CCC4=CC(=O)C=C[C@]4(C)[C@@]3(F)[C@@H](O)C[C@@]21C`, in assay [1], the inhibition of aggregation is -20.8% (inactive). The results for the nuclei count in [1] and in assay [2] were 56.7% and 116%, respectively. The inhibition in [2] was -5.8% (inactive); in assay [4] it was 3.45% (inactive); in [9], 18.1% (inactive); in [10], -10.2% (inactive); in assay [11] it was -4.89% (inactive). For the same molecule, the values for the z-score in [3] (setting [12]), in assay [3] (setting [13]) and in [3] (setting [14]) were -0.246, 0.687 and 0.17, respectively. Further, in [5], the fluorescence slope is -0.528 (inactive). The NADPH fluorescence slope in [6] is -3.3e-05 (inactive). Further, in assay [7], the slope was 0.00421 (inactive). Also, the outcome in assay [8] was inactive.
Consider `CC(=O)O[C@]1(C(C)=O)CC[C@H]2[C@@H]3C=C(Cl)C4=CC(=O)CC[C@]4(C)[C@H]3CC[C@@]21C`, for which, in assay [1], the inhibition of aggregation was -13.1% (inactive). Further, the nuclei count in assay [1] was determined as 100%; in assay [2] it was 126%. The inhibition in assay [2] was -108% (inactive); in [4], 5.79% (inactive); in [9], 8.01% (inactive); in [10], -5.93% (inactive); in [11], 38.2% (inactive). Moreover, the z-score is -0.773 in [3] (setting [12]), -0.174 in [3] (setting [13]) and -0.613 in [3] (setting [14]). In addition, the fluorescence slope in assay [5] was -0.438 (inactive). Also, the NADPH fluorescence slope in [6] is -6.7e-05 (inactive). Also, the slope in [7] is 0.00452 (inactive).
Regarding `CC(C)C[C@H]1C(=O)N2CCC[C@H]2[C@]2(O)O[C@](NC(=O)[C@@H]3C=C4c5cccc6[nH]c(Br)c(c56)CC4N(C)C3)(C(C)C)C(=O)N12` (some centres undefined), the inhibition of aggregation in assay [1] is -4% (inactive). Further, the nuclei count in assay [1] stood at 96.5%; in assay [2] it was 122%. Further, the inhibition was -74.8% (inactive) in [2]; 5.42% (inactive) in assay [4]; -11.5% (inactive) in assay [9]; 7.85% (inactive) in assay [10]; 5.12% (inactive) in [11]. Besides, the values for the z-score in assay [3] (setting [12]), in assay [3] (setting [13]) and in [3] (setting [14]) were -0.747, -0.999 and 0.764, respectively. Moreover, in [5], the fluorescence slope was -0.523 (inactive). In addition, in assay [6], the NADPH fluorescence slope was 8.6e-06 (inactive). Also, in assay [7], the slope was 0.00416 (inactive). In [8], the call was inactive.
For `CC1(C)S[C@@H]2[C@H](NC(=O)Cc3ccccc3)C(=O)N2[C@H]1C(=O)O`, the inhibition of aggregation in assay [1] was 9.3% (inactive). The nuclei count in [1] stood at 68.8%; in assay [2] it was 104%. For the same molecule, the inhibition in assay [2] was -6% (inactive); in assay [4], 5.79% (inactive); in [9] it was 4.14% (inactive); in assay [10], 20.3% (inactive); in [11], 37.6% (inactive). The z-score in [3] (setting [12]) was 1.44; in [3] (setting [13]) it was -1.24; in assay [3] (setting [14]), -1.04. The fluorescence slope in assay [5] was -0.496 (inactive). In addition, in assay [6], the NADPH fluorescence slope was -5.4e-05 (inactive). In addition, in assay [7], the slope is 0.00416 (inactive). Besides, the result in [8] was inactive.
Consider `Cn1c(=O)c2c(ncn2CC(O)CO)n(C)c1=O` (centres undefined), for which the inhibition of aggregation in [1] is 15% (inactive). Moreover, the nuclei count turned out to be 90% in assay [1] and 127% in assay [2]. Further, the inhibition was -81.8% (inactive) in [2]; 3.59% (inactive) in [4]; 8.88% (inactive) in [9]; 12.6% (inactive) in assay [10]; 29.1% (inactive) in assay [11]. For the same molecule, the z-score was 0.192 in assay [3] (setting [12]), -0.712 in assay [3] (setting [13]) and 0.659 in assay [3] (setting [14]). For the same molecule, the fluorescence slope in [5] is -0.438 (inactive). Besides, the NADPH fluorescence slope in assay [6] was 4.1e-05 (inactive). Also, the slope in [7] was 0.00483 (inactive). In [8], the molecule was classed as inactive.
Turning to `CC1CCc2cc(F)cc3c(=O)c(C(=O)O)cn1c23` (centres undefined), in [1], the inhibition of aggregation was 3.7% (inactive). Further, the nuclei count in [1] was determined as 100%; in [2], 114%. The inhibition in assay [2] is -103% (inactive); in assay [4], 13.3% (inactive); in assay [9], -5.13% (inactive); in [10], 9.82% (inactive); in assay [11] it was 32.9% (inactive). In addition, the values for the z-score in assay [3] (setting [12]), in [3] (setting [13]) and in [3] (setting [14]) were -0.137, -0.228 and 0.466, respectively. In assay [5], the fluorescence slope is -0.526 (inactive). The NADPH fluorescence slope in assay [6] is -7.5e-05 (inactive). In assay [7], the slope was 0.00491 (inactive). Also, in assay [8], the call was inactive.
Consider `Oc1c(Cl)cc(Cl)cc1Sc1cc(Cl)cc(Cl)c1O`, for which the inhibition of aggregation in [1] is 13.7% (inactive). The nuclei count turned out to be 90% in assay [1] and 117% in assay [2]. For the same molecule, the inhibition in [2] is -49.8% (inactive); in assay [4] it was 1.48% (inactive); in assay [9], 155% (active); in assay [10] it was 10.6% (inactive); in assay [11], -53.7% (inactive). The z-score was -0.357 in [3] (setting [12]), -0.512 in [3] (setting [13]) and 0.181 in assay [3] (setting [14]). The fluorescence slope in [5] was -0.478 (inactive). Also, the NADPH fluorescence slope in assay [6] is -6e-05 (inactive). Further, in assay [7], the slope was 0.00369 (inactive). Also, the molecule was called inactive in [8].
Take `Nc1ccc(C(=O)O)c(O)c1`: the inhibition of aggregation in assay [1] was 3.1% (inactive) and 6.7% (inactive). For the same molecule, the nuclei count in [1] is 99.9% and 81.7%; in [2], 121% and 120%. The inhibition in assay [2] is -66.9% (inactive) and -44% (inactive); in assay [4], 3.59% (inactive) and 13.3% (inactive); in [9], -10.5% (inactive) and -2.41% (inactive); in assay [10], 5.21% (inactive) and 16.9% (inactive); in [11], 9.44% (inactive) and 29.7% (inactive). Besides, the z-score in [3] (setting [12]) was 0.96 and 0.975; in [3] (setting [13]), -0.574 and 0.166; in assay [3] (setting [14]) it was 0.314 and -1.51. Also, the fluorescence slope in [5] was -0.483 (inactive) and -0.504 (inactive). Also, the NADPH fluorescence slope in assay [6] was -1.6e-05 (inactive) and -1e-05 (inactive). The slope in [7] was 0.00463 (inactive) and 0.00637 (inactive). For the same molecule, the molecule was classed as inactive in [8].
As for `CC1(C)O[C@@H]2C[C@H]3[C@@H]4CCC5=CC(=O)C=C[C@]5(C)[C@@]4(F)[C@@H](O)C[C@]3(C)[C@]2(C(=O)CO)O1`, in assay [1], the inhibition of aggregation was -6.5% (inactive). In addition, the nuclei count in assay [1] amounted to 62.6%; in assay [2] it was 116%. For the same molecule, the inhibition in assay [2] was -115% (inactive); in assay [4], -2.46% (inactive); in assay [9], -13.3% (inactive); in assay [10], -3.36% (inactive); in [11] it was 10.8% (inactive). For the same molecule, the z-score in [3] (setting [12]) is 0.696; in assay [3] (setting [13]), -0.511; in [3] (setting [14]), -0.313. For the same molecule, in [5], the fluorescence slope is -0.515 (inactive). In addition, in assay [6], the NADPH fluorescence slope is -2.4e-05 (inactive). Also, the slope in assay [7] is 0.00512 (inactive). For the same molecule, the molecule was classed as inactive in [8].
For `CN(C)CCCC1(c2ccc(F)cc2)OCc2cc(C#N)ccc21` (centres undefined), in assay [1], the inhibition of aggregation is -40.9% (inactive). Besides, the nuclei count in assay [1] worked out at 103%; in assay [2] it was 141%. The inhibition in assay [2] was -57.3% (inactive); in [4], -9.66% (inactive); in [9], 8.33% (inactive) and 1.25% (inactive); in [10] it was 1.82% (inactive); in [11] it was 18.9% (inactive). Moreover, the z-score in assay [3] (setting [12]) is -1.47; in assay [3] (setting [13]), -1.41; in assay [3] (setting [14]), 2.05. The fluorescence slope in [5] is -0.453 (inactive). For the same molecule, the NADPH fluorescence slope in [6] is 1.8e-06 (inactive). In addition, the slope in [7] is 0.00413 (inactive). For the same molecule, in assay [8], the molecule was called inactive.
